How the values were obtained:
Conditions in all cases: concentration: 1 μM, replicates: in singlicate; n = 1
[1] = tested on: T1, ERK1
T1 construct: gene MAPK3

[2] = tested on: T2, ERK2
T2 construct: gene MAPK1

[3] = tested on: T3, ERK3
T3 construct: gene MAPK6

[4] = tested on: T4, ERK4
T4 construct: gene MAPK4

[5] = tested on: T5, ERK5
T5 construct: gene MAPK7

[6] = tested on: T6, ERK8
T6 construct: gene MAPK15

[7] = tested on: ERN1
[8] = tested on: T7, FAK
T7 construct: gene PTK2

[9] = tested on: FER
[10] = tested on: FES
[11] = tested on: FGFR1
[12] = tested on: FGFR2
[13] = tested on: FGFR3
[14] = tested on: FGFR4
[15] = tested on: FGR
[16] = tested on: FLT1
[17] = tested on: FLT3-autoinhibited
[18] = tested on: FLT3
[19] = tested on: FLT4
[20] = tested on: FRK
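Also: KINOMEscan kinase panel screen.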

## Cc1cccc(Nc2nc(N[C@H]3CCCC[C@H]3N)ncc2C(N)=O)c1.Cl [GSK986310]
[1]
  %Inh: 8%
[2]
  %Inh: 27%
[3]
  %Inh: 27%
[4]
  %Inh: 49%
[5]
  %Inh: 0%
[6]
  %Inh: 0%
[7]
  %Inh: 2%
[8]
  %Inh: 12%
[9]
  %Inh: 84%
[10]
  %Inh: 0%
[11]
  %Inh: 24%
[12]
  %Inh: 4%
[13]
  %Inh: 3%
[14]
  %Inh: 15%
[15]
  %Inh: 56%
[16]
  %Inh: 43%
[17]
  %Inh: 1%
[18]
  %Inh: 23%
[19]
  %Inh: 24%
[20]
  %Inh: 19%

## N#Cc1cnc2cc(-c3cnc(CNCCN4CCOCC4)s3)ccc2c1Nc1ccc(Oc2ccccc2)cc1 [GW664114]
[1]
  %Inh: 0%
[2]
  %Inh: 0%
[3]
  %Inh: 0%
[4]
  %Inh: 48%
[5]
  %Inh: 0%
[6]
  %Inh: 0%
[7]
  %Inh: 21%
[8]
  %Inh: 0%
[9]
  %Inh: 82%
[10]
  %Inh: 94.9%
[11]
  %Inh: 0%
[12]
  %Inh: 0%
[13]
  %Inh: 2%
[14]
  %Inh: 0%
[15]
  %Inh: 96.7%
[16]
  %Inh: 53%
[17]
  %Inh: 7%
[18]
  %Inh: 70%
[19]
  %Inh: 22%
[20]
  %Inh: 17%

## COc1cc(Nc2nccc(N3CCC(NS(=O)(=O)c4ccc(NC(C)=O)cc4)CC3)n2)cc(OC)c1OC [GSK1379825]
[1]
  %Inh: 0%
[2]
  %Inh: 0%
[3]
  %Inh: 83%
[4]
  %Inh: 0%
[5]
  %Inh: 0%
[6]
  %Inh: 29%
[7]
  %Inh: 0%
[8]
  %Inh: 0%
[9]
  %Inh: 6%
[10]
  %Inh: 48%
[11]
  %Inh: 17%
[12]
  %Inh: 71%
[13]
  %Inh: 59%
[14]
  %Inh: 69%
[15]
  %Inh: 50%
[16]
  %Inh: 53%
[17]
  %Inh: 73%
[18]
  %Inh: 92%
[19]
  %Inh: 71%
[20]
  %Inh: 35%

## O=C(Nc1c(F)cccc1F)c1cc(C(=O)c2ccccc2F)c[nH]1 [GSK1326180]
[1]
  %Inh: 8%
[2]
  %Inh: 3%
[3]
  %Inh: 9%
[4]
  %Inh: 0%
[5]
  %Inh: 0%
[6]
  %Inh: 0%
[7]
  %Inh: 0%
[8]
  %Inh: 0%
[9]
  %Inh: 0%
[10]
  %Inh: 0%
[11]
  %Inh: 0%
[12]
  %Inh: 0%
[13]
  %Inh: 5%
[14]
  %Inh: 0%
[15]
  %Inh: 0%
[16]
  %Inh: 6%
[17]
  %Inh: 0%
[18]
  %Inh: 1%
[19]
  %Inh: 0%
[20]
  %Inh: 7%

## Nc1ncc(-c2cn[nH]c2)c2scc(-c3ccc4c(c3)CCN4C(=O)Cc3ccccc3)c12 [GSK2593067]
[1]
  %Inh: 3%
[2]
  %Inh: 3%
[3]
  %Inh: 0%
[4]
  %Inh: 0%
[5]
  %Inh: 0%
[6]
  %Inh: 10%
[7]
  %Inh: 0%
[8]
  %Inh: 0%
[9]
  %Inh: 29%
[10]
  %Inh: 0%
[11]
  %Inh: 37%
[12]
  %Inh: 31%
[13]
  %Inh: 19%
[14]
  %Inh: 0%
[15]
  %Inh: 80%
[16]
  %Inh: 83%
[17]
  %Inh: 13%
[18]
  %Inh: 98.4%
[19]
  %Inh: 43%
[20]
  %Inh: 38%

## Cn1cc(-c2cnc(N)c3c(-c4ccc5c(c4)CCN5C(=O)Cc4ccccc4)csc23)cn1 [GSK2593074]
[1]
  %Inh: 0%
[2]
  %Inh: 0%
[3]
  %Inh: 0%
[4]
  %Inh: 0%
[5]
  %Inh: 15%
[6]
  %Inh: 11%
[7]
  %Inh: 28%
[8]
  %Inh: 7%
[9]
  %Inh: 10%
[10]
  %Inh: 14%
[11]
  %Inh: 28%
[12]
  %Inh: 40%
[13]
  %Inh: 49%
[14]
  %Inh: 0%
[15]
  %Inh: 75%
[16]
  %Inh: 79%
[17]
  %Inh: 0%
[18]
  %Inh: 99%
[19]
  %Inh: 31%
[20]
  %Inh: 38%

## O=C(Nc1n[nH]c2nc(-c3cccc(O)c3)ccc12)C1CC1 [SB-711805]
[1]
  %Inh: 0%
[2]
  %Inh: 0%
[3]
  %Inh: 0%
[4]
  %Inh: 0%
[5]
  %Inh: 47%
[6]
  %Inh: 42%
[7]
  %Inh: 0%
[8]
  %Inh: 0%
[9]
  %Inh: 36%
[10]
  %Inh: 0%
[11]
  %Inh: 18%
[12]
  %Inh: 0%
[13]
  %Inh: 0%
[14]
  %Inh: 0%
[15]
  %Inh: 9%
[16]
  %Inh: 10%
[17]
  %Inh: 21%
[18]
  %Inh: 13%
[19]
  %Inh: 0%
[20]
  %Inh: 0%

## Cl.N#CCc1ccc(Nc2nccc(Nc3ccc(Oc4ccccc4)cc3)n2)cc1 [GW639905]
[1]
  %Inh: 0%
[2]
  %Inh: 0%
[3]
  %Inh: 0%
[4]
  %Inh: 0%
[5]
  %Inh: 0%
[6]
  %Inh: 35%
[7]
  %Inh: 10%
[8]
  %Inh: 0%
[9]
  %Inh: 0%
[10]
  %Inh: 0%
[11]
  %Inh: 11%
[12]
  %Inh: 8%
[13]
  %Inh: 13%
[14]
  %Inh: 0%
[15]
  %Inh: 90.2%
[16]
  %Inh: 43%
[17]
  %Inh: 23%
[18]
  %Inh: 94.5%
[19]
  %Inh: 12%
[20]
  %Inh: 39%

## CC(C)c1nc(-c2cccc(NS(=O)(=O)c3c(F)cccc3F)c2)c(-c2ccnc(Nc3ccc(N4CCOCC4)nc3)n2)s1.Cl [GSK1723980]
[1]
  %Inh: 0%
[2]
  %Inh: 0%
[3]
  %Inh: 0%
[4]
  %Inh: 0%
[5]
  %Inh: 0%
[6]
  %Inh: 97.9%
[7]
  %Inh: 50%
[8]
  %Inh: 0%
[9]
  %Inh: 49%
[10]
  %Inh: 18%
[11]
  %Inh: 14%
[12]
  %Inh: 0%
[13]
  %Inh: 4%
[14]
  %Inh: 0%
[15]
  %Inh: 98.4%
[16]
  %Inh: 98.3%
[17]
  %Inh: 0%
[18]
  %Inh: 66%
[19]
  %Inh: 99.9%
[20]
  %Inh: 96.3%

## COc1ccc(NC(=O)c2ccoc2)cc1-c1ccc(C(=O)NCC2CC2)cc1 [GW810437]
[1]
  %Inh: 0%
[2]
  %Inh: 7%
[3]
  %Inh: 0%
[4]
  %Inh: 6%
[5]
  %Inh: 7%
[6]
  %Inh: 0%
[7]
  %Inh: 33%
[8]
  %Inh: 0%
[9]
  %Inh: 0%
[10]
  %Inh: 7%
[11]
  %Inh: 3%
[12]
  %Inh: 0%
[13]
  %Inh: 0%
[14]
  %Inh: 1%
[15]
  %Inh: 0%
[16]
  %Inh: 0%
[17]
  %Inh: 0%
[18]
  %Inh: 0%
[19]
  %Inh: 12%
[20]
  %Inh: 14%

— publication PMC5540273 (PLoS ONE, 2017)
